Results: PubChem BioAssay AID1159580 (chemical genetic matrix, 2015)
Values joined by “and” are separate entries in the source; they are usually repeats but may differ in a detail not shown here. Equal values may be shown once. Out of some 5,500 compounds screened, about 2,000 (36%) were called active. About 18% were inconclusive and are not listed. Rule as the data show it: active = normalized growth mostly below about 0.91 (no sharp cut-off); inconclusive = no clear call, values can overlap the other calls; inactive = mostly above about 0.92. Some of the results follow.

Assay: chemical genetic growth profiling, strain panel (AID 1159580);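 also: tested at 20 µM; growth read once vehicle control cultures reached saturation at 30 °C; 1 = growth at the plate median or of vehicle wells; lower values mean less growth of the strain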
Conditions: S. cerevisiae deletion strains, growth OD
[1] = locus YBR229C, strain ROT2, stronger effect = lower value
[2] = locus YDL101C, strain DUN1, stronger effect = lower value
[3] = locus YDR150W, strain NUM1, stronger effect = lower value
[4] = locus YEL061C, strain CIN8, stronger effect = lower value
[5] = locus YGR078C, strain PAC10, stronger effect = lower value
[6] = locus YHR030C, strain SLT2, stronger effect = lower value
[7] = locus YJR043C, strain POL32, stronger effect = lower value
[8] = locus YJR075W, strain HOC1, stronger effect = lower value
[9] = locus YLR039C, strain RIC1, stronger effect = lower value
[10] = locus YLR262C, strain YPT6, stronger effect = lower value
[11] = locus YMR307W, strain GAS1, stronger effect = lower value
[12] = locus YPL055C, strain LGE1, stronger effect = lower value
[13] = locus YPL241C, strain CIN2, stronger effect = lower value

Measured: normalized growth

Oc1c(Cl)cc(Cl)cc1Sc1cc(Cl)cc(Cl)c1O
0.951 (inactive) and 0.106 (active): locus YJL095W, strain BCK1, stronger effect = lower value
inactive: locus YBR021W, strain FUR4, stronger effect = lower value 0.989 | [1] 0.998 | locus YCL029C, strain bik1, stronger effect = lower value 0.964 | locus YDL035C, strain GPR1, stronger effect = lower value 1.05 | locus YDL074C, strain BRE1, stronger effect = lower value 0.979 | [2] 0.978 | locus YDL185W, strain tfp1, stronger effect = lower value 0.966 | locus YDL192W, strain arf1, stronger effect = lower value 0.992 | locus YDR101C, strain arx1, stronger effect = lower value 0.978 | [3] 0.982 | locus YDR162C, strain NBP2, stronger effect = lower value 1.01 | locus YDR318W, strain mcm21, stronger effect = lower value 0.98 | locus YDR388W, stronger effect = lower value 0.983 | locus YDR502C, strain sam2, stronger effect = lower value 0.985 | [4] 0.988 | locus YER110C, stronger effect = lower value 0.964 | locus YER155C, strain BEM2, stronger effect = lower value 0.985 | locus YER167W, strain BCK2, stronger effect = lower value 0.996 | locus YGL078C, strain dbp3, stronger effect = lower value 0.984 | locus YGL086W, strain mad1, stronger effect = lower value 0.995 | locus YGL248W, strain PDE1, stronger effect = lower value 0.981 | [5] 0.981 | locus YGR135W, strain pre9, stronger effect = lower value 0.98 | locus YGR229C, strain SMI1, stronger effect = lower value 1.02 | locus YGR252W, strain gcn5, stronger effect = lower value 1.03 | locus YHR079C, strain IRE1 (second series), stronger effect = lower value 0.966 | locus YHR094C, strain hxt1, stronger effect = lower value 0.976 | locus YHR129C, strain ARP1, stronger effect = lower value 0.994 | locus YHR200W, strain rpn10, stronger effect = lower value 0.97 | locus YIL066C, strain RNR3, stronger effect = lower value 1.01 | locus YIL073C, strain SPO22, stronger effect = lower value 0.942 | locus YIL125W, strain kgd1, stronger effect = lower value 0.996 | locus YIR030C, strain dcg1, stronger effect = lower value 1.01 | locus YJL134W, strain LCB3, stronger effect = lower value 0.989 | locus YJL168C, strain set2, stronger effect = lower value 0.984 | locus YJL187C, strain SWE1 (second series), stronger effect = lower value 0.969 | [7] 1.05 | [8] 0.962 | locus YKL009W, strain mrt4, stronger effect = lower value 0.956 | locus YKL068W, stronger effect = lower value 0.978 | locus YKL085W, strain MDH1 (second series), stronger effect = lower value 0.973 | locus YKL085W, strain MDH1, stronger effect = lower value 0.973 | locus YKR001C, strain vps1, stronger effect = lower value 1.01 | [9] 0.945 | locus YLR058C, strain SHM2, stronger effect = lower value 0.984 | locus YLR102C, strain apc9, stronger effect = lower value 0.962 | [10] 1 | locus YLR268W, strain sec22, stronger effect = lower value 0.976 | locus YLR330W, strain CHS5, stronger effect = lower value 0.995 | locus YLR342W, strain FKS1 (second series), stronger effect = lower value 1.05 | locus YLR371W, strain rom2, stronger effect = lower value 0.994 | locus YLR418C, strain cdc73, stronger effect = lower value 0.979 | locus YML016C, strain PPZ1, stronger effect = lower value 0.991 | locus YML032C, strain rad52, stronger effect = lower value 0.986 | locus YML124C, strain tub3, stronger effect = lower value 0.989 | locus YMR078C, strain ctf18, stronger effect = lower value 0.989 | locus YMR223W, strain ubp8, stronger effect = lower value 0.991 | [11] 1.17 | locus YNL067W, strain RPL9B, stronger effect = lower value 0.941 | locus YNL233W, strain BNI4, stronger effect = lower value 0.966 | locus YNL250W, strain rad50, stronger effect = lower value 0.98 | locus YNL271C, strain bni1, stronger effect = lower value 0.996 | locus YNL298W, strain CLA4, stronger effect = lower value 0.967 | locus YNL307C, strain MCK1, stronger effect = lower value 0.975 | locus YNR052C, strain pop2, stronger effect = lower value 0.982 | locus YOL006C, strain TOP1, stronger effect = lower value 0.921 | locus YOL012C, strain htz1 0.709 | locus YOL147C, strain pex11, stronger effect = lower value 0.975 | locus YOR061W, strain CKA2, stronger effect = lower value 0.994 | locus YOR069W, strain VPS5, stronger effect = lower value 0.989 | locus YOR136W, strain idh2, stronger effect = lower value 0.978 | locus YOR144C, strain elg1, stronger effect = lower value 0.993 | locus YOR184W, strain ser1, stronger effect = lower value 0.979 | locus YOR316C, strain cot1, stronger effect = lower value 0.97 | [12] 0.973 | [13] 0.984 | locus YPR119W, strain clb2, stronger effect = lower value 0.985 | locus YPR141C, strain kar3, stronger effect = lower value 0.979 | locus YPR163C, strain tif3, stronger effect = lower value 0.983 | locus YPR167C, strain met16, stronger effect = lower value 0.986 | strain wtn01, stronger effect = lower value 0.995
0.99 (inactive) and 0.152 (active): [6]
active: locus YAL021C, strain ccr4, stronger effect = lower value 0.067 | locus YAL026C, strain drs2, stronger effect = lower value 0.0634 | locus YAL030W, strain snc1, stronger effect = lower value 0.0557 | locus YBL061C, strain skt5, stronger effect = lower value 0.0575 | locus YBR009C, strain hhf1, stronger effect = lower value 0.061 | locus YBR023C, strain chs3, stronger effect = lower value 0.0607 | locus YBR171W, strain sec66, stronger effect = lower value 0.077 | locus YBR231C, strain swc5, stronger effect = lower value 0.0615 | locus YBR279W, strain paf1, stronger effect = lower value 0.0577 | locus YCL011C, strain gbp2, stronger effect = lower value 0.0589 | locus YCL016C, strain dcc1, stronger effect = lower value 0.064 | locus YCL069W, strain vba3, stronger effect = lower value 0.0603 | locus YCR088W, strain abp1, stronger effect = lower value 0.0604 | locus YDL005C, strain med2, stronger effect = lower value 0.0721 | locus YDL040C, strain nat1, stronger effect = lower value 0.0555 | locus YDR001C, strain nth1, stronger effect = lower value 0.0578 | locus YDR069C, strain doa4, stronger effect = lower value 0.0618 | locus YDR137W, strain rgp1, stronger effect = lower value 0.09 | locus YDR159W, strain sac3, stronger effect = lower value 0.0888 | locus YDR195W, strain ref2 0.123 | locus YDR297W, strain sur2, stronger effect = lower value 0.0581 | locus YDR334W, strain swr1, stronger effect = lower value 0.0632 | locus YDR335W, strain msn5, stronger effect = lower value 0.0596 | locus YDR392W, strain spt3, stronger effect = lower value 0.081 | locus YEL003W, strain gim4, stronger effect = lower value 0.0535 | locus YEL037C, strain rad23, stronger effect = lower value 0.0573 | locus YEL061C, strain CIN8 (second series), stronger effect = lower value 0.0607 | locus YER015W, strain faa2, stronger effect = lower value 0.0587 | locus YER016W, strain bim1, stronger effect = lower value 0.0576 | locus YER111C, strain swi4, stronger effect = lower value 0.0718 | locus YER155C, strain BEM2 (second series), stronger effect = lower value 0.0937 | locus YFR010W, strain ubp6, stronger effect = lower value 0.0679 | locus YGL167C, strain pmr1, stronger effect = lower value 0.0712 | locus YGL173C, strain kem1, stronger effect = lower value 0.0685 | locus YGL227W, strain vid30, stronger effect = lower value 0.0624 | locus YGL240W, strain doc1, stronger effect = lower value 0.0755 | locus YGL253W, strain hxk2, stronger effect = lower value 0.0537 | locus YHR013C, strain ard1, stronger effect = lower value 0.105 | locus YHR027C, strain rpn1, stronger effect = lower value 0.0591 | locus YHR079C, strain IRE1, stronger effect = lower value 0.129 | locus YHR142W, strain chs7, stronger effect = lower value 0.0784 | locus YJL092W, strain hpr5, stronger effect = lower value 0.0598 | locus YJL095W, strain BCK1 (second series), stronger effect = lower value 0.0564 | locus YJL115W, strain asf1, stronger effect = lower value 0.0719 | locus YJL129C, strain trk1, stronger effect = lower value 0.0818 | locus YJL154C, strain vps35, stronger effect = lower value 0.0607 | locus YJL164C, strain tpk1, stronger effect = lower value 0.0913 | locus YJL166W, strain qcr8, stronger effect = lower value 0.0591 | locus YJR066W, strain TOR1, stronger effect = lower value 0.00096 | locus YKL160W, strain elf1, stronger effect = lower value 0.0607 | locus YKR026C, strain gcn3, stronger effect = lower value 0.0616 | locus YKR091W, strain srl3, stronger effect = lower value 0.0572 | locus YLL001W, strain dnm1, stronger effect = lower value 0.0641 | locus YLL026W, stronger effect = lower value 0.0559 | locus YLL041C, strain sdh2, stronger effect = lower value 0.0561 | locus YLR027C, strain aat2, stronger effect = lower value 0.0575 | locus YLR113W, strain HOG1, stronger effect = lower value 0.152 | locus YLR221C, strain rsa3, stronger effect = lower value 0.0589 | locus YLR258W, strain gsy2, stronger effect = lower value 0.0608 | locus YLR262C, strain YPT6 (second series), stronger effect = lower value 0.0722 | locus YLR320W, strain mms22, stronger effect = lower value 0.0755 | locus YLR342W, strain FKS1, stronger effect = lower value 0.0628 | locus YLR357W, strain rsc2, stronger effect = lower value 0.119 | locus YLR370C, strain arc18, stronger effect = lower value 0.0603 | locus YLR384C, strain iki3, stronger effect = lower value 0.0584 | locus YML120C, strain ndi1, stronger effect = lower value 0.0563 | locus YMR058W, strain fet3, stronger effect = lower value 0.0603 | locus YMR125W, strain sto1, stronger effect = lower value 0.0858 | locus YMR129W, stronger effect = lower value 0.0578 | locus YMR205C, strain PFK2, stronger effect = lower value 0.0864 | locus YMR231W, strain pep5, stronger effect = lower value 0.0649 | locus YNL071W, strain lat1, stronger effect = lower value 0.0603 | locus YNL183C, strain NPR1, stronger effect = lower value -0.00055 | locus YNL209W, strain ssb2, stronger effect = lower value 0.0572 | locus YNL248C, strain rpa49, stronger effect = lower value 0.0762 | locus YNL322C, strain KRE1 (second series), stronger effect = lower value 0.0643 | locus YNR049C, strain mso1, stronger effect = lower value 0.0565 | locus YOR001W, strain rrp6, stronger effect = lower value 0.0689 | locus YOR070C, strain gyp1, stronger effect = lower value 0.0566 | locus YOR080W, strain dia2, stronger effect = lower value 0.0627 | locus YOR083W, strain WHI5, stronger effect = lower value 0.0603 | locus YOR106W, strain vam3, stronger effect = lower value 0.0687 | locus YOR231W, strain MKK1, stronger effect = lower value 0.118 | locus YOR265W, strain rbl2, stronger effect = lower value 0.0558 | locus YOR270C, strain vph1, stronger effect = lower value 0.113 | locus YOR290C, strain snf2, stronger effect = lower value 0.0666 | locus YPL051W, strain arl3, stronger effect = lower value 0.0608 | locus YPL078C, strain atp4, stronger effect = lower value 0.0682 | locus YPL106C, strain sse1, stronger effect = lower value 0.111 | locus YPL240C, strain hsp82, stronger effect = lower value 0.0577 | locus YPL256C, strain CLN2, stronger effect = lower value 0.147

Clc1cncc(Cl)c1N/N=C\C1CC2C=CC1C2 (configuration not stated)
inactive: locus YAL013W, strain DEP1, stronger effect = lower value 0.937 | [1] 0.939 | locus YCL061C, strain MRC1, stronger effect = lower value 0.928 | [2] 0.926 | locus YDL134C, strain PPH21, stronger effect = lower value 1.01 | [3] 0.915 | [4] 0.914 | [5] 0.967 | locus YJL187C, strain SWE1, stronger effect = lower value 0.989 | [7] 1 | [8] 0.935 | locus YLR058C, strain SHM2 (second series), stronger effect = lower value 0.99 | locus YMR219W, strain ESC1, stronger effect = lower value 0.988 | locus YMR263W, strain SAP30, stronger effect = lower value 0.939 | [11] 0.878 | locus YNL153C, strain GIM3, stronger effect = lower value 0.957 | locus YNL322C, strain KRE1, stronger effect = lower value 0.986 | locus YNR030W, strain Alg12, stronger effect = lower value 0.924 | [12] 0.872 | [13] 0.871
active: [6] 0.644 | locus YHR087W, strain rtc3, stronger effect = lower value 0.874 | [9] 0.599 | locus YLR085C, strain ARP6, stronger effect = lower value 0.74 | [10] 0.601 | locus YML094W, strain GIM5, stronger effect = lower value 0.838 | locus YNL298W, strain CLA4 (second series), stronger effect = lower value 0.799 | locus YPR135W, strain CTF4, stronger effect = lower value 0.622
